The values below come from PubChem BioAssay (NCATS).

Records with an inconclusive call do not appear. Entries that show only a call come without a potency. Active and inactive are the calls of the source. The call rests on the fitted dose curve; in most records, active means well fitted curve in the direction sought with a large enough effect; inconclusive means small, poorly fitted or top-dose-only effect, or another doubt; inactive means no such curve, though single readings can be large; an effect the other way counts as inactive or inconclusive.

Cytochrome P450 3A4 (Homo sapiens), sequence (P08684 whole entry, looked up): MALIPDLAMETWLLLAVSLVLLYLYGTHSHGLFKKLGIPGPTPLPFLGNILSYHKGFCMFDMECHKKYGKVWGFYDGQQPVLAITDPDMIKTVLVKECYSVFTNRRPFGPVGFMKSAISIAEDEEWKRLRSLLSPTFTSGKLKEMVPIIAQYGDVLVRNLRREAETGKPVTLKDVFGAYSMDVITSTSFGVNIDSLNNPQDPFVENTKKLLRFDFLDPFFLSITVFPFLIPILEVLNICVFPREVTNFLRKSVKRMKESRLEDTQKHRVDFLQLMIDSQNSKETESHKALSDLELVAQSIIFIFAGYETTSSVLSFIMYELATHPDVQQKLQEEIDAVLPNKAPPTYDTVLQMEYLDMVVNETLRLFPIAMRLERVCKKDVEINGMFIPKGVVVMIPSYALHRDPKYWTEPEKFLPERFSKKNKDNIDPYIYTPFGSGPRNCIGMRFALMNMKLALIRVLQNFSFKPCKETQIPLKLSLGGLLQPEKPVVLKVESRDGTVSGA

Test system in one assay: not listed separately
In words: Cellular Toxicity (caspase-3) N2a (AID 665).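 Further: compound exposure lasted 16 h at 37 °C before readout.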 The settings on record: N2a cells, luminescence, normalized: DMSO 0%, 10 µM staurosporine 100%; series mostly up to 92.2 µM. In short, it runs like this: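 Plated mouse neuroblastoma N2a cells received titrated compounds for 16 h in complete medium. Caspase activity was then detected with a peptide-aminoluciferin luminescent reagent.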
`COc1ccc(OC)cc1`: the compound was classed as inactive.

`Clc1cc(Cl)cc(Cl)c1`: the result was inactive.

As for `Cc1c(C(=O)O)cccc1[N+](=O)[O-]`, the result was inactive.

Consider `CCCCCCCCCCCCC1CO1` (stereo not drawn), for which the result was inactive.

For `COCCOC(=O)c1ccccc1C(=O)OCCOC`, the call was inactive.

Take `CCCCCCCCC`: the call was inactive.

Test system in a further assay: not listed separately
Nature of the assay: Cellular Toxicity (caspase-3) NIH 3T3 (AID 666). The settings on record: NIH 3T3 caspase-3 activation, apoptosis/toxicity, 0% DMSO, 100% is 100 µM tamoxifen; series mostly up to 92.2 µM. In short, it runs like this:
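Concentration-response qHTS in NIH 3T3 mouse fibroblasts scores caspase-3/7 activation as rising luminescence after 16 hr compound exposure. Signals are scaled between DMSO-only and 100 uM tamoxifen.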
On to `O=CNc1ccccc1`, for which the call was inactive.

As to `Cc1ccc(C#N)cc1`, the outcome was inactive.

For the compound `CC(C)C=O`, the result was inactive.

Regarding `CCCCCCC=O`, the outcome was inactive.

As for `CN(C)c1cccc(O)c1`, the result was inactive.

With `O=C(O)c1ccc(Cl)cc1Cl`, the call was inactive.

Turning to `CCCC(Cl)CCCC(Cl)CCC(Cl)CCC(Cl)CCC(Cl)CCCC(Cl)CCC` (stereo not drawn), the compound was classed as inactive.

With `CNC(=O)c1ccccc1`, the outcome was inactive.

Consider `ClCCl`, for which the compound was called inactive.

As to `CC(=O)Nc1ccc(C)cc1`, the compound was classed as inactive.

In the case of `CC(C)(c1cc(Br)c(OCC(Br)CBr)c(Br)c1)c1cc(Br)c(OCC(Br)CBr)c(Br)c1` (stereo not drawn), the call was inactive.

In the case of `CC(=O)Nc1ccc(N)cc1`, the outcome was inactive.

In the case of `Cc1ccccc1C(N)=O`, the compound was classed as inactive.

With `CC(=O)C1(C)CC2=C(CCCC2(C)C)CC1C` (stereo not drawn), the outcome was inactive.

In the case of `CC(C=O)Cc1ccc(C(C)(C)C)cc1` (stereo not drawn), the outcome was inactive.

Regarding `CCCCN(CCO)CCCC`, the call was inactive.

As for `CC(O)CC(C)O` (stereo not drawn), the outcome was inactive.

Regarding `OCCO`, the compound was classed as inactive.

With `CC(=O)OC(C)=O`, the compound was called inactive.

Turning to `NS(=O)(=O)O`, the compound was called inactive.

In the case of `CCOC(=O)C(C)C(C)=O` (stereo not drawn), the outcome was inactive.

`Cc1ccc(C)c([N+](=O)[O-])c1`: the compound was called inactive.

For `C=C(C)C(=O)OCCCCCCCCCC`, the compound was called inactive.

On to `COC(=O)CCCC(=O)OC`, for which the outcome was inactive.

Turning to `c1ccc(Nc2ccccc2)cc1`, the compound was classed as inactive.

Turning to `O=C(O)c1cc(Cl)cc(Cl)c1`, the call was inactive.

Regarding `CC/C=C1/OC(=O)c2ccccc21`, the outcome was inactive.

For `Cc1ccco1`, the compound was called inactive.

As for `NCCCCCCN`, the compound was called inactive.

With `BrC/C=C/CBr`, the compound was called inactive.

`CC(=C/C=C/C(C)=C/C=C/C=C(C)/C=C/C=C(C)/C=C/C(=O)O)/C=C/C(=O)O`: the compound was called inactive.

Consider `CCOC(C)(C)C`, for which the call was inactive.

As for `O=C(O)c1cccc(Cl)c1Cl`, the call was inactive.

Turning to `COc1ccc(OC)cc1`, the result was inactive.

With `Clc1cc(Cl)cc(Cl)c1`, the compound was classed as inactive.

Consider `Cc1c(C(=O)O)cccc1[N+](=O)[O-]`, for which the result was inactive.

On to `CCCCCCCCCCCCC1CO1` (stereo not drawn), for which the compound was classed as inactive.

`COCCOC(=O)c1ccccc1C(=O)OCCOC`: the compound was called inactive.

`CCCCCCCCC`: the compound was classed as inactive.

Test system in a further assay: not listed separately
In words: Cellular Toxicity (caspase-3) Renal Proximal Tubule (AID 667).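 Further: cells exposed to compound for 16 hours at 37 °C before detection.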 The following applies: renal proximal tubule cells, primary cells freshly taken from rat; Potency: caspase-3 activation; series mostly up to 91.7 µM. In outline: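 Luminescent caspase 3/7 signal from peptide-aminoluciferin cleavage measures apoptosis in freshly isolated rat kidney proximal tubule cells after 16 h compound exposure. Concentration-response data are normalized to DMSO and 10 uM staurosporine, and AC50 values come from Hill equation fits.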
Turning to `O=CNc1ccccc1`, the Potency entry is “inactive”.

For the compound `Cc1ccc(C#N)cc1`, the Potency entry was “inactive”.

In the case of `CC(C)C=O`, the Potency result was “inactive”.

In the case of `CCCCCCC=O`, the Potency entry is “inactive”.

As to `CN(C)c1cccc(O)c1`, the Potency entry was “inactive”.

As to `O=C(O)c1ccc(Cl)cc1Cl`, the Potency entry was “inactive”.

Consider `CCCC(Cl)CCCC(Cl)CCC(Cl)CCC(Cl)CCC(Cl)CCCC(Cl)CCC` (stereo not drawn), for which the Potency entry is “inactive”.

For `CNC(=O)c1ccccc1`, the Potency entry was “inactive”.

Consider `ClCCl`, for which the Potency entry was “inactive”.

As to `CC(=O)Nc1ccc(C)cc1`, the Potency entry was “inactive”.

Consider `CC(C)(c1cc(Br)c(OCC(Br)CBr)c(Br)c1)c1cc(Br)c(OCC(Br)CBr)c(Br)c1` (stereo not drawn), for which the Potency result was “inactive”.

In the case of `CC(=O)Nc1ccc(N)cc1`, the Potency entry was “inactive”.

For the compound `Cc1ccccc1C(N)=O`, the Potency entry is “inactive”.

For the compound `CC(=O)C1(C)CC2=C(CCCC2(C)C)CC1C` (stereo not drawn), the Potency entry was “inactive”.

Consider `CC(C=O)Cc1ccc(C(C)(C)C)cc1` (stereo not drawn), for which the Potency entry was “inactive”.

As to `CCCCN(CCO)CCCC`, the Potency result was “inactive”.

`CC(O)CC(C)O` (stereo not drawn): the Potency entry is “inactive”.

Consider `OCCO`, for which the Potency entry is “inactive”.

For the compound `CC(=O)OC(C)=O`, the Potency entry was “inactive”.

As to `NS(=O)(=O)O`, the Potency entry is “inactive”.

For the compound `CCOC(=O)C(C)C(C)=O` (stereo not drawn), the Potency entry is “inactive”.

`Cc1ccc(C)c([N+](=O)[O-])c1`: the Potency entry was “inactive”.

Regarding `C=C(C)C(=O)OCCCCCCCCCC`, the Potency entry is “inactive”.

As to `COC(=O)CCCC(=O)OC`, the Potency result is “inactive”.

Consider `c1ccc(Nc2ccccc2)cc1`, for which the Potency result is “inactive”.

For `O=C(O)c1cc(Cl)cc(Cl)c1`, the Potency result is “inactive”.

Regarding `CC/C=C1/OC(=O)c2ccccc21`, the Potency entry is “inactive”.

For `Cc1ccco1`, the Potency result is “inactive”.

As to `NCCCCCCN`, the Potency entry was “inactive”.

On to `BrC/C=C/CBr`, for which the Potency entry was “inactive”.

As to `CC(=C/C=C/C(C)=C/C=C/C=C(C)/C=C/C=C(C)/C=C/C(=O)O)/C=C/C(=O)O`, the Potency result is “inactive”.

In the case of `CCOC(C)(C)C`, the Potency result was “inactive”.

In the case of `O=C(O)c1cccc(Cl)c1Cl`, the Potency entry was “inactive”.

Turning to `COc1ccc(OC)cc1`, the Potency entry is “inactive”.

As for `Clc1cc(Cl)cc(Cl)c1`, the Potency result is “inactive”.

With `Cc1c(C(=O)O)cccc1[N+](=O)[O-]`, the Potency entry was “inactive”.

Turning to `CCCCCCCCCCCCC1CO1` (stereo not drawn), the Potency result is “inactive”.

As for `COCCOC(=O)c1ccccc1C(=O)OCCOC`, the Potency result is “inactive”.

Consider `CCCCCCCCC`, for which the Potency entry was “inactive”.

The next assay addresses Cytochrome P450 3A4 (Homo sapiens) (UniProt P08684). In words: qHTS Assay for Inhibitors and Substrates of Cytochrome P450 3A4 (AID 884). Further: nearly all actives have a fitted effect of over 50% in size. The following applies: recombinant CYP3A4, Luciferin-PPXE luminescence; series mostly up to 57.1 µM. In outline: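 20 nM human CYP3A4 with 25 uM Luciferin-PPXE (at KM) in 200 mM KPO4, preincubated 10 min with compound; NADPH regeneration started a 60 min RT reaction. Luciferin detected by luminescence, normalized to 57 uM ketoconazole as full inhibition.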
`O=CNc1ccccc1`: the Potency entry was “inactive”.

`Cc1ccc(C#N)cc1`: the Potency result was “inactive”.

`CC(C)C=O`: the Potency result was “inactive”.

`CCCCCCC=O`: the Potency result is “inactive”.

For the compound `CN(C)c1cccc(O)c1`, the Potency entry is “inactive”.

Turning to `O=C(O)c1ccc(Cl)cc1Cl`, the Potency entry was “inactive”.

Turning to `CCCC(Cl)CCCC(Cl)CCC(Cl)CCC(Cl)CCC(Cl)CCCC(Cl)CCC` (stereo not drawn), the Potency entry was “inactive”.

In the case of `CNC(=O)c1ccccc1`, the Potency entry was “inactive”.

As for `ClCCl`, the Potency result was “inactive”.

Take `CC(=O)Nc1ccc(C)cc1`: the Potency entry was “inactive”.

In the case of `CC(C)(c1cc(Br)c(OCC(Br)CBr)c(Br)c1)c1cc(Br)c(OCC(Br)CBr)c(Br)c1` (stereo not drawn), the Potency result was “inactive”.

As to `CC(=O)Nc1ccc(N)cc1`, the Potency entry was “inactive”.

`Cc1ccccc1C(N)=O`: the Potency entry was “inactive”.

For the compound `CC(=O)C1(C)CC2=C(CCCC2(C)C)CC1C` (stereo not drawn), the Potency result is “inactive”.

Take `CC(C=O)Cc1ccc(C(C)(C)C)cc1` (stereo not drawn): the Potency entry was “inactive”.

For the compound `CCCCN(CCO)CCCC`, the Potency result was “inactive”.

Regarding `CC(O)CC(C)O` (stereo not drawn), the Potency entry was “inactive”.

Consider `OCCO`, for which the Potency entry was “inactive”.

For `CC(=O)OC(C)=O`, the Potency result was “inactive”.

Turning to `NS(=O)(=O)O`, the Potency result is “inactive”.

In the case of `CCOC(=O)C(C)C(C)=O` (stereo not drawn), the Potency entry was “inactive”.

As to `Cc1ccc(C)c([N+](=O)[O-])c1`, the Potency entry was “inactive”.

As for `C=C(C)C(=O)OCCCCCCCCCC`, the Potency result is “inactive”.

On to `COC(=O)CCCC(=O)OC`, for which the Potency result was “inactive”.

Take `c1ccc(Nc2ccccc2)cc1`: the Potency result is “inactive”.

Consider `O=C(O)c1cc(Cl)cc(Cl)c1`, for which the Potency entry is “inactive”.

Regarding `CC/C=C1/OC(=O)c2ccccc21`, the Potency result is “inactive”.

Take `Cc1ccco1`: the Potency entry is “inactive”.

Regarding `NCCCCCCN`, the Potency result is “inactive”.

`BrC/C=C/CBr`: the Potency entry was “inactive”.

As to `CC(=C/C=C/C(C)=C/C=C/C=C(C)/C=C/C=C(C)/C=C/C(=O)O)/C=C/C(=O)O`, the Potency result was “inactive”.

As to `CCOC(C)(C)C`, the Potency result is “inactive”.

Regarding `O=C(O)c1cccc(Cl)c1Cl`, the Potency result was “inactive”.

With `COc1ccc(OC)cc1`, the Potency entry is “inactive”.

With `Clc1cc(Cl)cc(Cl)c1`, the Potency entry was “inactive”.

For the compound `Cc1c(C(=O)O)cccc1[N+](=O)[O-]`, the Potency result is “inactive”.

As for `CCCCCCCCCCCCC1CO1` (stereo not drawn), the Potency entry is “inactive”.

Regarding `COCCOC(=O)c1ccccc1C(=O)OCCOC`, the Potency result is “inactive”.

Consider `CCCCCCCCC`, for which the Potency result was “inactive”.
